Our source for the Potency, outcome and PLD induction values is PubChem BioAssay (Tox21).

A short description of test [1]: A CellTox Green Cytotoxicity Assay to monitor cytotoxicity in HepG2 cells - 24 hour (AID 1224878). Also: nearly all actives have a fitted effect of over 45% in size. The method, boiled down: (§1)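 HepG2 cells were seeded together with the CellTox Green dye at 600 cells/well, left 5 h at 37 C/5% CO2, then given compounds in DMSO. Fluorescence from dye bound to dead-cell DNA was read repeatedly over 40 h of treatment at 37 C.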
Test [2] can be described thus: A CellTox Green Cytotoxicity Assay to monitor cytotoxicity in HepG2 cells - 40 hour (AID 1224879). Also: nearly all actives have a fitted effect of over 40% in size. The method, boiled down:
as §1

The nature of test [3]: qHTS RealTime-Glo MT Cell Viability Assay in HEK293 cells - 0 hour (AID 1224880). Also: top concentration of the series differs between compounds; nearly all actives have a fitted effect of over 45% in size. The method, boiled down:
(§2)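 HEK293 cells mixed with RealTime-Glo reagents (NanoLuc plus cell-permeant prosubstrate) at 600 cells/well, preincubated 5 h at 37 C/5% CO2, then given 23 nL compound in DMSO. Nonlytic luminescence from viable cells was read at 0, 8, 16, 24, 32 and 40 h.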
In general terms: qHTS replaces the single test concentration by a dilution series.

Test [4] in a line: A CellTox Green Cytotoxicity Assay to monitor cytotoxicity in HEK293 cells - 32 hour (AID 1224881). Also: nearly all actives have a fitted effect of over 40% in size. The method, boiled down:
(§3)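 HEK293 cells premixed with CellTox Green dye were seeded at 600 cells/well and left 5 h at 37 C/5% CO2 before pin transfer of 23 nL compound in DMSO. Fluorescence from dye bound to dead-cell DNA was read during 40 h treatment.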

The nature of test [5]: A CellTox Green Cytotoxicity Assay to monitor cytotoxicity in HepG2 cells - 0 hour (AID 1224882). Also: nearly all actives have a fitted effect of over 35% in size. The method, boiled down: as §1
Test [6] can be described thus: A CellTox Green Cytotoxicity Assay to monitor cytotoxicity in HepG2 cells - 32 hour (AID 1224883). Also: nearly all actives have a fitted effect of over 50% in size. The method, boiled down:
as §1

A short description of test [7]: A CellTox Green Cytotoxicity Assay to monitor cytotoxicity in HEK293 cells - 8 hour (AID 1224884). Also: nearly all actives have a fitted effect of over 35% in size. In outline:
as §3

The nature of test [8]: qHTS RealTime-Glo MT Cell Viability Assay in HepG2 cells - 16 hour (AID 1224885). Also: nearly all actives have a fitted effect of over 50% in size. In outline:
(§4)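 Viability was tracked continuously by NanoLuc luminescence from prosubstrate reduced by living HepG2 cells, at successive time points over 40 h of compound exposure. Cells with reagent were preincubated 5 h at 37 °C before compound addition.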

Test [9] can be described thus: qHTS RealTime-Glo MT Cell Viability Assay in HEK293 cells - 8 hour (AID 1224887). Also: top concentration of the series differs between compounds; nearly all actives have a fitted effect of over 50% in size. The method, boiled down: as §2
Test [10] is described as follows: A CellTox Green Cytotoxicity Assay to monitor cytotoxicity in HEK293 cells - 16 hour (AID 1224888). Also: nearly all actives have a fitted effect of over 35% in size. The method, boiled down:
as §3

The nature of test [11]: qHTS RealTime-Glo MT Cell Viability Assay in HepG2 cells - 0 hour (AID 1224889). Also: nearly all actives have a fitted effect of over 50% in size. The method, boiled down: as §4
Test [12] is described as follows: A CellTox Green Cytotoxicity Assay to monitor cytotoxicity in HepG2 cells - 8 hour (AID 1224890). Also: nearly all actives have a fitted effect of over 45% in size. In outline: as §1
Test [13] in a line: qHTS assay to identify small molecule antagonists of the estrogen receptor alpha (ER-alpha) signaling pathway using the BG1 cell line in the presence of 0.1 nM 17-beta-estradiol - cell viability counter screen (AID 1259241). Also: nearly all actives have a fitted effect of over 40% in size. In outline:
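VM7Luc4E2 cells (endogenous full-length ER-alpha, 4xERE-luciferase), cultured 5 days in charcoal-stripped serum, exposed to compounds with 0.1 nM 17beta-estradiol (final) for 22 hr at 37C. Viability read in same wells as live-cell protease fluorescence after 30 min.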

The nature of test [14]: qHTS assay to identify small molecule antagonists of the androgen receptor (AR) signaling pathway using the MDA cell line in the presence of 0.5 nM R1881 - cell viability counter screen (AID 1259242). Also: nearly all actives have a fitted effect of over 45% in size. The method, boiled down: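 MDA-kb2 cells (human breast carcinoma, stably carrying MMTV-luciferase reporter) were exposed to compounds with 0.5 nM R1881 (final) for 16 hr at 37C, 0% CO2; viability then read as live-cell protease fluorescence (CellTiter-Fluor, 30 min) in the same wells.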

Test [15] can be described thus: qHTS assay to identify small molecule HDAC inhibitors (AID 1259364). Also: nearly all actives have a fitted effect of over 45% in size. Also: potency is read from the fitted curve at half-maximal effect. In outline:
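Wild-type HCT-116 cells were plated overnight, exposed to compounds for 2 h at 37 °C, then given HDAC-Glo class I/II luminogenic reagent for 30 min at room temperature before luminescence was read.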

Test [16] can be described thus: qHTS assay to identify small molecule phospholipidosis (PLD) inducers (AID 1259344; active = well fitted curve in the direction sought with a large enough effect; an effect the other way counts as inactive or inconclusive). In outline:
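HepG2 cells on collagen I, attached 4 h at 37 C, were co-treated with compound and LipidTOX Red dye for 24 h at 37 C, then fixed with paraformaldehyde plus Hoechst 33342 and imaged by high-content microscopy for phospholipid accumulation.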

Test [17] in a line: qHTS assay to identify small molecule HDAC inhibitors - cell viability counter screen (AID 1259365). The method, boiled down:
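Wild-type HCT-116 cells, 1,500/well, cultured overnight, then compound-treated 2 h at 37 C. Viability measured as ATP luminescence with CellTiter-Glo after 30 min at room temperature.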

Test [18] is described as follows: qHTS RealTime-Glo MT Cell Viability Assay in HEK293 cells - 24 hour (AID 1224886). In outline:
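Viability tracked continuously by luminescence as live cells reduce a prosubstrate for NanoLuc; HEK293 cells preincubated 5 h, compound-treated at 37 C, and read at 0, 8, 16, 24, 32 and 40 h.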

In test [19] the target is Estrogen receptor (Homo sapiens) (UniProt P03372). Kind of test: qHTS assay to identify small molecule antagonists of the estrogen receptor alpha (ER-alpha) signaling pathway using the BG1 cell line in the presence of 0.1 nM 17-beta-estradiol (AID 1259244). Also: nearly all actives have a fitted effect of over 50% in size. In outline:
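VM7Luc4E2 cells (endogenous full-length ER-alpha, stable 4xERE-luciferase) were grown 5 days in phenol red-free medium with charcoal-stripped FBS, then exposed 22 h at 37C to compounds plus 0.1 nM (final) 17beta-estradiol; ONE-Glo luminescence read-out.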

Test [20] concerns the target Androgen receptor (Homo sapiens) (UniProt P10275). The experiment in a line: qHTS assay to identify small molecule antagonists of the androgen receptor (AR) signaling pathway using the MDA cell line in the presence of 0.5 nM R1881 (AID 1259243). Also: nearly all actives have a fitted effect of over 50% in size. Also: potency is read from the fitted curve at half-maximal effect. In outline: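 MDA-kb2 human breast carcinoma cells carrying an MMTV-luciferase reporter (AR- and GR-responsive) were plated, rested 5 hr at 37C, dosed with compounds, then stimulated with 0.5 nM R1881 (final) for 16 hr; luminescence was read after ONE-Glo.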

Unmarked numbers belong to inactive results. Records with an inconclusive call do not appear. Calls of active or inactive are those of the source. Unless noted, calls follow the shape of the dose curve; as a rule, active = well fitted curve in the direction sought with a large enough effect in the repeat runs; inconclusive = weak or mixed curves; inactive = no such curve, though single readings can be large; an effect the other way counts as inactive or inconclusive.
% is scaled to controls: 0 for no effect and ±100 for the full control effect.

Chain of Estrogen receptor (Homo sapiens) (P03372 whole entry, looked up): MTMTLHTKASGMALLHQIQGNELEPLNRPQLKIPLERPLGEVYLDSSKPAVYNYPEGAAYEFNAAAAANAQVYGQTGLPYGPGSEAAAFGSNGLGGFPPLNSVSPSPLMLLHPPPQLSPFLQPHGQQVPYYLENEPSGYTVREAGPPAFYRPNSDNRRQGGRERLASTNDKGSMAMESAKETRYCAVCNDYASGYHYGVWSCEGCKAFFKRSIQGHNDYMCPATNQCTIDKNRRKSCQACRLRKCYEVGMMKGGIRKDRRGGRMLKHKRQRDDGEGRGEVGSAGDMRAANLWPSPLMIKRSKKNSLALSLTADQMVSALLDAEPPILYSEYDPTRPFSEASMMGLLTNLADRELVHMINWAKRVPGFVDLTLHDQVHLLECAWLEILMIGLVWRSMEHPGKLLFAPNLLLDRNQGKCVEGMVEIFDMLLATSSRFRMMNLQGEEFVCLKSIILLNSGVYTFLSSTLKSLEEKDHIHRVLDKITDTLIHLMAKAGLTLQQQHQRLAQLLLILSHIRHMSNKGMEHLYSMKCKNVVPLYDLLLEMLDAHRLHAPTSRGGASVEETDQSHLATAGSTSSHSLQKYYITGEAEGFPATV
Chain of Androgen receptor (Homo sapiens) (P10275 whole entry, looked up): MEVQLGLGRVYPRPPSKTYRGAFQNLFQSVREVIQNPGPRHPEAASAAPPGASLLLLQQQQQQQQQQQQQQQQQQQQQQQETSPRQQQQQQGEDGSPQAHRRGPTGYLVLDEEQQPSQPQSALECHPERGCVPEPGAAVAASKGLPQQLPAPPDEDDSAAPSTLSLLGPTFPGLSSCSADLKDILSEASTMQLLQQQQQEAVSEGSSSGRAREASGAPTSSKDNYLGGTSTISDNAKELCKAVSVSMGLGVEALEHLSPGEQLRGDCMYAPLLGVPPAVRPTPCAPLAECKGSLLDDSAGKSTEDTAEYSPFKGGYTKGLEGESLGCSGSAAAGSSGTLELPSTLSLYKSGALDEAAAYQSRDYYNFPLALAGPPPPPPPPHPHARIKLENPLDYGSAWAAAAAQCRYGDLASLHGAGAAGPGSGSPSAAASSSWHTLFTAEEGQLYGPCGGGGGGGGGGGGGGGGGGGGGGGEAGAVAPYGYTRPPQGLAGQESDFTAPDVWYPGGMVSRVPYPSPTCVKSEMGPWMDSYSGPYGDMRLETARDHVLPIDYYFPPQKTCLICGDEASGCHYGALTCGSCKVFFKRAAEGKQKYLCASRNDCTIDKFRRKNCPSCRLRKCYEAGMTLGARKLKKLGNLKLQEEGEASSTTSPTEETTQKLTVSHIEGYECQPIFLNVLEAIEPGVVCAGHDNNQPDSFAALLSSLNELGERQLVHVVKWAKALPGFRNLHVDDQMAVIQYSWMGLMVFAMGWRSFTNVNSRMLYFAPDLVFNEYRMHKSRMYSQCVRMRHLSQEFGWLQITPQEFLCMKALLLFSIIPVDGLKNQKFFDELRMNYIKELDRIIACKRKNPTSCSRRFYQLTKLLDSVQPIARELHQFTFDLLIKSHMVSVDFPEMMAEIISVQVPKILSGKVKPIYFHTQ

As for `CCCC[O][Al]([O]CCCC)[O]CCCC`, the Potency result in test [1], in [2], in [3], in test [4], in test [5] and in test [6] was “inactive” in each case. The Potency result in [7], in test [10], in [11], in test [12] and in [15] was “inactive” each time. Also, the compound was called inactive in test [8], in test [9], in test [13] and in [14].
For `NCC1CCC(C(=O)Oc2ccc(CCC(=O)O)cc2)CC1` (stereo unspecified), the Potency result in test [1], in [2], in [3], in [4], in test [5] and in test [6] was “inactive” throughout. Further, the Potency result in test [7], in [10], in test [11], in test [12] and in test [16] was “inactive” in each case. Further, the compound was classed as inactive in test [8], in test [9], in test [13], in test [14] and in test [17]. Besides, the Potency in test [15] is 8.41 µM (active).
As to `CCCCC(CC)COC(=O)CC#N` (stereo unspecified), the Potency entry in [1], in test [2], in test [3], in test [4], in test [5] and in test [6] was “inactive” in each case. Moreover, the Potency entry in test [7], in [10], in [11], in test [12] and in test [15] was “inactive” in each case. Also, the result in [8], in test [18], in [9], in [13] and in test [17] was inactive.
Take `COc1ccc2cc(CCC(C)=O)ccc2c1`: the Potency entry in test [1], in [2], in test [3], in test [4], in [5] and in [6] was “inactive” in each case. Besides, the Potency result in test [7], in [10], in [11], in test [12] and in [16] was “inactive” in each case. Besides, the compound was called inactive in [8], in test [9], in test [13], in test [14] and in test [17].
With `CCNC(=O)C(C)OC(=O)Nc1ccccc1` (stereo unspecified), the Potency entry in test [1], in test [2], in test [3], in test [4], in test [5] and in [6] was “inactive” each time. Further, the Potency entry in [7], in test [10], in test [11] and in [12] was “inactive” each time. Moreover, the compound was classed as inactive in test [8], in test [18], in test [9], in [14], in test [19] and in test [17].
On to `CCN(CC)CC`, for which the Potency result in [1], in [2], in test [3], in test [4], in test [5] and in test [6] was “inactive” each time. Besides, the Potency entry in test [7], in test [10], in [11], in test [12] and in test [15] was “inactive” each time. Moreover, the result in test [8], in test [9], in [13], in [14], in test [19] and in test [17] was inactive.
With `CC(C)(O)c1ccc(C(C)(C)O)cc1`, the Potency entry in test [1], in [2], in test [3], in test [4], in [5] and in test [6] was “inactive” in each case. For the same compound, the Potency entry in test [7], in test [10], in [11], in test [12] and in test [15] was “inactive” each time. Moreover, the compound was called inactive in test [8], in [9], in test [13], in test [14], in [19] and in [17].
As for `CCOC(=O)COc1ccc2c(C)c(CCN(CC)CC)c(=O)oc2c1Cl`, the Potency entry in [1], in test [2], in test [3], in [4], in [5] and in test [6] was “inactive” each time. Further, the Potency entry in test [7], in test [10], in test [11], in [12], in test [16] and in test [15] was “inactive” each time. Moreover, the call in test [8], in test [18], in [13], in test [14] and in test [17] was inactive.
Take `CC12CCCC=C1C(=O)OC2=O` (stereo unspecified): the Potency result in test [1], in [2], in [3], in [4], in test [5] and in test [6] was “inactive” in each case. Also, the Potency result in test [7], in test [10], in test [11], in test [12] and in test [20] was “inactive” each time. The compound was called inactive in test [8], in [9], in test [13], in [14] and in test [17].
Regarding `C=C(C)C(=O)OCCOC1CC2CC1C1C=CCC21` (stereo unspecified), the Potency result in [1], in [2], in [3], in test [4], in [5] and in test [6] was “inactive” each time. Further, the Potency entry in [7], in [10], in test [11], in test [12] and in [15] was “inactive” each time. The outcome in test [8], in test [9], in test [13], in test [14] and in [17] was inactive.
`CSC(=O)c1cccc2nnsc12`: the Potency entry in test [1], in test [2], in test [3], in [4], in [5] and in [6] was “inactive” throughout. Further, the Potency result in test [7], in test [10], in test [11], in test [12] and in [15] was “inactive” throughout. Besides, the compound was classed as inactive in test [8], in test [9], in [13], in test [14] and in [19]. Further, the Potency in test [20] is 15.4 µM (active).
Consider `Cc1ccc(NC(N)=O)cc1`, for which the Potency entry in test [1], in [2], in [3], in test [4], in test [5] and in test [6] was “inactive” throughout. Also, the Potency entry in [7], in test [10], in test [11], in test [12] and in test [15] was “inactive” each time. Moreover, the result in test [8], in test [9], in test [13], in test [14] and in test [19] was inactive.
`COCCCOc1cc(C[C@@H](C[C@H](N)[C@@H](O)C[C@H](C(=O)NCC(C)(C)C(N)=O)C(C)C)C(C)C)ccc1OC`: the Potency entry in test [1], in test [2], in test [3], in test [4], in test [5] and in test [6] was “inactive” each time. Besides, the Potency entry in test [7], in [10], in test [11], in test [12] and in test [15] was “inactive” in each case. Besides, the outcome in test [8], in [9], in test [13], in test [14] and in [19] was inactive.
Consider `CC(=O)Nc1ccc(S(=O)(=O)Nc2cc(C)on2)cc1`, for which the Potency result in test [1], in test [2], in test [3], in test [4], in [5] and in test [6] was “inactive” in each case. The Potency entry in [7], in test [10], in test [11], in test [12] and in [15] was “inactive” in each case. The result in [8], in test [9], in [13], in [14], in [19] and in test [17] was inactive. In addition, in test [16], the PLD induction was 3.97% [at 7.66 µM].
Regarding `CC(C)CC(O)Cc1ccccc1` (stereo unspecified), the Potency result in [1], in test [2], in [3], in test [4], in test [5] and in test [6] was “inactive” throughout. In addition, the Potency entry in test [7], in test [10], in [11], in test [12], in test [20] and in test [15] was “inactive” each time. In addition, the outcome in [8], in [9], in test [13] and in test [14] was inactive.
